TGFb SMAD3 inh: TGF-b pathway inhibition. HepG2 CAGA-GFP TGF-b/SMAD3 reporter, GFP fluorescence, 18 h; TGF-beta stimulated, 500 pg/mL final. Potency, µM (doses to about 46.1 µM), hits mostly inhibitors. 1.2% of 410,000 active; further: nearly all actives have a fitted effect of over 65% in size
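HEPG2 CAGA-GFP cells (1000/well, DMEM with 1% FBS) were pre-incubated 2 h at 37 degrees C, given compound by pin tool, then stimulated with TGF-beta at 500 pg/mL final for 18 h before per-cell GFP fluorescence imaging.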
S2 tox: viability counter-screen for ATXN expression inhibitors; S2 cells (HEK-293 line with an ATXN2-luciferase reporter) viability, CellTiter-Fluor protease fluorescence, 24 h; Potency, µM (series often up to 56.7 µM), actives largely listed as cytotoxic; 0.49% of 400,000 active; AID 651635; further: nearly all actives have a fitted effect of over 40% in size
ATXN2 expr inh: reduces ATXN2 reporter expression in HEK-293 cells. AID 1745845. Potency, µM (top dose mostly 57 µM), usual class: inhibitors. HEK-293 ATXN2-luciferase reporter, luminescence, 24 h. 0.72% of 360,000 active; further: nearly all actives have a fitted effect of over 55% in size
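ATXN2-luciferase reporter cells (luciferase flanked by upstream and downstream ATXN2 gene portions) were treated 24 h at 37 °C with compounds at up to 57 uM. SteadyGlo luminescence gave expression; GF-AFC fluorescence gave viability.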
TDP1 cell CPT: DT40-hTDP1 cell growth loss with CPT; chicken DT40 Tdp1-/-;hTDP1 cells + 20 nM CPT, ATP luminescence, 48 h; Potency, µM (series often up to 46.2 µM), hits mostly inhibitors; 12% of 420,000 active; further: nearly all actives have a fitted effect of over 55% in size
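Chicken DT40 Tdp1-/- cells complemented with human TDP1, 400 cells/well, exposed to compounds plus 20 nM camptothecin for at least 48 h at 37 C; viability read as ATP content by CellTiter-Glo luminescence.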
TDP1 cell noCPT: qHTS for Inhibitors of human tyrosyl-DNA phosphodiesterase 1 (TDP1): qHTS in cells in absence of CPT | 15% of 420,000 active | Potency, µM (series often up to 46.2 µM), actives largely listed as inhibitors | AID 686978, 2013 | DT40 Tdp1-/- hTDP1 cells, no CPT, ATP luminescence, 48 h; further: nearly all actives have a fitted effect of over 55% in size
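Chicken DT40 Tdp1-/- cells stably complemented with human TDP1 were seeded at 400 cells/well with DMSO in place of 20 nM camptothecin. After compound pinning, cells grew at least 48 hr at 37 °C; viability read by CellTiter-Glo luminescence.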
HepG2 tox: HepG2 cytotoxicity, counter-screen for TGF-b inhibitors; HepG2 CAGA-GFP viability, ATP luminescence, 18 h; Potency, µM (top dose mostly 46.1 µM), hits mostly cytotoxic; 0.76% of 410,000 active
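HepG2 CAGA-GFP cells (1000/well, DMEM with 1% FBS) received compound, then TGF-beta at 500 pg/mL final, and were incubated 18 hours at 37 degrees C. Viability was read by CellTiter-Glo luminescence. Media-only wells were set as complete cell-killing and DMSO as no toxicity.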
Each line names hits and unclear results; the compound was inactive in the other large screens. In the library only some 17% were active in any assay of this set; here they are far more common. The call rests on the fitted dose curve; in most records, active means well fitted curve in the direction sought with a large enough effect; inconclusive means small, poorly fitted or top-dose-only effect, or another doubt; inactive means no such curve, though single readings can be large; an effect the other way counts as inactive or inconclusive.

COc1ccc([N+](=O)[O-])cc1NC(=O)C(C)OC(=O)/C=C/c1ccco1 (stereo not given)	TDP1 cell noCPT inconclusive
N#Cc1ccc(Nc2nc(-c3ccccc3)cs2)cc1	TGFb SMAD3 inh inconclusive, S2 tox inconclusive, ATXN2 expr inh inconclusive, TDP1 cell CPT inconclusive, TDP1 cell noCPT inconclusive
Cc1nc(Nc2cnc(/C=C/c3cc(C(=O)Nc4cccc(C(F)(F)F)c4)ccc3C)cn2)cc(N2CCNCC2)n1	TGFb SMAD3 inh inconclusive, ATXN2 expr inh 15.8µM, TDP1 cell CPT 18.4µM, TDP1 cell noCPT 20.6µM
O=C(NC1CCCCC1)C1c2ccccc2OCC(=O)N1CCc1c[nH]c2ccccc12 (stereo not given)	S2 tox inconclusive, TDP1 cell noCPT 25.9µM (no result: TGFb SMAD3 inh, HepG2 tox)
O=C(N/N=C1/CC2CCC1C2)c1cc2ccccc2cc1O (stereo not given)	TDP1 cell CPT 23.1µM, TDP1 cell noCPT 20.6µM
CC12CCC(C(=O)Nc3ccncc3)(CC1O)C2(C)C (stereo not given)	none
Cc1ccc(NC(=S)N/N=C/c2ccc(Cl)c([N+](=O)[O-])c2)cc1	S2 tox inconclusive
O=C1C=C(NCc2ccc(Cl)c(Cl)c2)C2(CCCCC2)O1	TDP1 cell CPT inconclusive, TDP1 cell noCPT 16µM
Cn1c(=O)c(C(=O)COC(=O)c2cc(C3CC3)nc3ccccc23)c(N)n(Cc2ccccc2)c1=O	TDP1 cell CPT 21µM, TDP1 cell noCPT 16µM
Cc1ccccc1CC(=O)NC1CCN(Cc2ccccc2)CC1	none
COc1ccccc1CCC(=O)OCC(=O)Nc1c(Br)cc(C)cc1Br	none
CCN(C(=O)C1CCN(c2nc(-c3ccc(OC)cc3)no2)CC1)c1ccc(OC)cc1	TGFb SMAD3 inh inconclusive, S2 tox inconclusive, TDP1 cell CPT inconclusive, TDP1 cell noCPT 16.4µM
Cn1c(=O)c2cc(NC(=O)Nc3ccccc3)ccc2n1Cc1ccccc1	S2 tox inconclusive, TDP1 cell CPT inconclusive, TDP1 cell noCPT inconclusive
Cc1ccc(SCCC(=O)N/N=C/c2ccccc2O)cc1	ATXN2 expr inh 25µM, TDP1 cell CPT 0.65µM, TDP1 cell noCPT 1.3µM
O=S(=O)(c1ccc(S(=O)(=O)N(Cc2ccccc2)Cc2ccco2)cc1)N1CCCC1	S2 tox inconclusive, ATXN2 expr inh inconclusive, TDP1 cell CPT 15µM, TDP1 cell noCPT inconclusive
CC1(C)CC2C1CCC1(C)OC2(C)CCC1O (stereo not given)	none (no result: TGFb SMAD3 inh, S2 tox, ATXN2 expr inh, HepG2 tox)
CC(C)(C)c1ccc(C(=O)N2CCCN(C(=O)c3ccc(C(C)(C)C)cc3)CC2)cc1	TDP1 cell CPT inconclusive, TDP1 cell noCPT 13µM
NC(CSC(c1ccccc1)(c1ccccc1)c1ccccc1)C(=O)O (stereo not given)	TGFb SMAD3 inh inconclusive, S2 tox inconclusive, TDP1 cell CPT 5.8µM, TDP1 cell noCPT 5.17µM
O=C(Nc1cccc(S(=O)(=O)c2cccc(NC(=O)C3CC3)c2)c1)C1CC1	TDP1 cell CPT 21µM, TDP1 cell noCPT 21µM
OC(COCCOc1ccc(Br)cc1)CN1CCN(Cc2ccccc2)CC1 (stereo not given)	TGFb SMAD3 inh inconclusive, ATXN2 expr inh inconclusive, TDP1 cell CPT inconclusive, TDP1 cell noCPT 23µM
CCOC(=O)c1ccc(NC(=O)CCc2nnc3ccc(N4CCCC4)nn23)cc1	TDP1 cell CPT 26µM, TDP1 cell noCPT inconclusive
CC(C)Cn1cnc2c(SCc3ccccc3)nc(N)nc21	TDP1 cell noCPT inconclusive
C/C(=N\NC(=S)Nc1c(C)cccc1C)c1ccc(O)cc1	TGFb SMAD3 inh inconclusive, TDP1 cell CPT 16.4µM, TDP1 cell noCPT inconclusive
COCC(=O)Nc1cc(C(=O)N2CCN(c3ccc(Cl)cn3)CC2)c2c(c1)nc(C1CCC1)n2C	none (no result: TGFb SMAD3 inh, ATXN2 expr inh, HepG2 tox)
CCc1ccc(C2=CC(c3cc(Br)ccc3F)n3ncnc3N2)cc1 (stereo not given)	TDP1 cell CPT 23µM, TDP1 cell noCPT 18µM (no result: S2 tox)
COC(=O)[C@]1(CC(C)C)N[C@H](c2ccc(-c3ccc(Cl)c(Cl)c3)cc2)[C@@H]2C(=O)N(C)C(=O)[C@@H]21	TGFb SMAD3 inh inconclusive, ATXN2 expr inh inconclusive, TDP1 cell CPT inconclusive, TDP1 cell noCPT 18µM
NS(=O)(=O)c1ccc(CCNC(=O)COC(=O)/C=C/c2ccccc2Cl)cc1	none (no result: ATXN2 expr inh)
CCOc1ccc2nc(SCC(=O)N(CCOC)c3c(N)n(Cc4ccccc4)c(=O)[nH]c3=O)[nH]c2c1	none
O=C(NCc1ccncc1)Nc1ccc(Cc2ccc(NC(=O)NCc3ccncc3)cc2)cc1	TGFb SMAD3 inh inconclusive, TDP1 cell CPT inconclusive, TDP1 cell noCPT 10µM (no result: ATXN2 expr inh)
CCN(CC)C(=O)CSc1nc2cc3c(cc2c(=O)n1Cc1ccc(C(=O)NCCc2ccc(OC)c(OC)c2)cc1)OCO3	TDP1 cell CPT 13µM, TDP1 cell noCPT 20.6µM (no result: S2 tox, ATXN2 expr inh)
